Several values for one entry are separate records, joined by “and”; a condition that tells them apart may be missing. Equal values may be shown once. Inconclusive results are not listed. Activity calls are given as the source filed them. Calls follow the shape of the dose curve; as a rule, active = well fitted inhibition curve with a large enough effect; inconclusive = small, poorly fitted or top-dose-only effect; inactive = flat fitted curve, though single readings scatter.
% is scaled to controls: 0 for no effect and ±100 for the full control effect; potency is read from the fitted curve at half-maximal effect.

This test relates to NIH3T3. Nature of the test: Cytotoxic Profiling of Annotated Libraries Using Quantitative High-Throughput Screening (AID 1296008). Also: nearly all actives have a fitted effect of over 60% in size. The following applies: Five cell lines viability, CellTiter-Glo ATP luminescence, 48-72 h; max response: active compounds read low. The source says: Cell-based phenotypic screening is a commonly used approach to discover biological pathways, novel drug targets, chemical probes and high-quality hit-to-lead molecules. Many hits identified from high-throughput screening campaign are ruled out through a series of follow-up potency, selectivity/specificity, and cytotoxicity assays. Prioritization of molecules with little or no cytotoxicity for a more in-depth downstream evaluation influence the future direction of projects, so cytotoxicity profiling of the screening libraries at early stage is essential for increasing the likelihood of candidate success. […] For the annotated library, we also examined the primary targets and mechanistic pathways regularly associated with cell death. To our knowledge, this is the first study to use high-throughput screening to profile large libraries for cytotoxicity assessment in both normal and cancer cell lines. In summary, the results generated here constitutes a valuable resource for the scientific community and provides insight on identifying cytotoxic compounds with particular mechanisms of action, and prioritizing compounds with suitable cytotoxicity profile for further evaluation.
A pintool (Kalypsys) was used to transfer 23 nL of compound solution to the 1536-well assay plates. After 48 or 72 hr incubation at 37 degree Celsius, 5% CO2 and 95% humidity, 2.5 uL of CellTiter-Glo (Promega) was dispensed into each well using a dispenser (Aspect Automation, St. Paul, MN) with solenoid valves (Lee Valves, Westbrook CT). Plates were left at room temperature for 10 min before imaging the ATP-coupled luminescence using a ViewLux microplate imager (PerkinElmer, Waltham, MA).
Consider `Cc1ccc(/C=N/NC(=O)c2ccccc2Oc2ccccc2)o1`, for which the max response was -19% (inactive). As for `NC(CO)(CO)CCc1ccc(Sc2cccc(OCc3ccccc3)c2)cc1Cl`, the Potency was 16.6 µM (active). Regarding `Clc1ccc(-c2nc3sccn3c2C=NOCc2ccc(Cl)c(Cl)c2)cc1`, the max response is -1.3% (inactive). Turning to `CO[C@H]1C=CC=C(C)C(=O)NC2=CC(=O)C(NCCN(C)C)=C(C[C@@H](C)C[C@H](OC)[C@@H](O)[C@@H](C)C=C(C)[C@@H]1OC(N)=O)C2=O`, the Potency was 0.132 µM (active). For the compound `O=C(O)CCc1nc(-c2ccccc2)c(-c2ccccc2)o1`, the compound was called inactive and the max response is 3.82% (inactive). Turning to `COc1ccc(C2CC(c3ccccc3)=NN2c2ccc(S(N)(=O)=O)cc2)cc1` (stereo not given), the max response is -14.6% (inactive) and -17.5% (inactive). The same measure, in the same setting: to `NC(=O)c1cnc(-c2ccc(C3(N)CCC3)cc2)c(-c2ccccc2)c1` belongs 4.42% (inactive). For the compound `O=C(Nc1ccccc1Br)N[C@@H]1CCN(c2ccc(C(F)(F)F)cn2)C1`, the max response was -2.32% (inactive). On the same count and under the same terms, under `Nc1ncnc2ccccc12` stands -0.365% (inactive); under `CS(=O)c1ccc(-c2nc(-c3ccc(F)cc3)c(-c3ccncc3)[nH]2)cc1` (stereo not given), 3.16% (inactive) and 3.83% (inactive). Same read-out and setting: to `C=CCc1ccc(O)c(-c2ccc(O)c(CC=C)c2)c1` belongs -7.37% (inactive). Same read-out and setting: to `O=c1c(O)c(-c2ccc(O)cc2)oc2cc(O)cc(O)c12` belongs -2.9% (inactive). Regarding `Nc1ncnc2c1ncn2[C@@H]1O[C@@H](CO)[C@H](O)[C@H]1O`, the max response was -24.9% (inactive). Regarding `Cn1c(N2CCCCS2(=O)=O)nc(C(=O)NCc2ccc(F)cc2)c(O)c1=O`, the compound was classed as inactive and the max response is -0.0051% (inactive). Turning to `O=C1C[C@@H](c2ccc(O)cc2)Oc2cc(O)cc(O)c21`, the max response is 1.63% (inactive). In the case of `CN(C)CCC=C1c2ccccc2COc2ccc(CC(=O)O)cc21`, the call was inactive.

For `O=C(O)c1ccccc1C(=O)Nc1ccc(-c2ccccc2)cc1`, the call was inactive. Turning to `Nc1ncnc2c1ncn2[C@@H]1O[C@H](CO)C[C@@H]1O`, the max response was -2.75% (inactive).

On to `C[C@@H]1CCN(C(=O)CC#N)C[C@H]1N(C)c1ncnc2[nH]ccc12`, for which the max response was -18.3% (inactive). The same measure, in the same setting: under `Cc1cnc(C(=O)O)c[n+]1[O-]` stands -3.95% (inactive). Consider `CN(C)CCC(c1ccccc1)c1ccccn1` (stereo not given), for which the outcome was inactive and the max response is -1.68% (inactive). Turning to `COC(=O)C1=CO[C@@H](O)[C@@H]2C(CO)=CC[C@@H]12`, the outcome was inactive. `CC1CCC(C(=O)N(c2cc(C#CC(C)(C)C)sc2C(=O)O)C2CCC(O)CC2)CC1` (stereo not given): the result was inactive and the max response was -3.97% (inactive). With `CC1(C)Cc2c(sc(NC(=S)NC(=O)c3ccccc3)c2C(=O)O)CO1`, the compound was classed as inactive.

On to `COc1cc(N2CCC(N3CCN(C)CC3)CC2)ccc1Nc1ncnc(Nc2ccccc2S(=O)(=O)C(C)C)n1`, for which the Potency was 3.32 µM (active) and 3.66 µM (active). In the case of `O=c1cc(-c2cccc3c2Sc2ccccc2S3)oc(N2CCOCC2)c1`, the compound was classed as inactive.

Regarding `NC(=O)[C@@H](CCC(F)(F)F)N(Cc1ccc(-c2ncon2)cc1F)S(=O)(=O)c1ccc(Cl)cc1`, the max response was -26.9% (inactive). For the compound `COc1ccc(-c2coc3cc(O)cc(O)c3c2=O)cc1`, the outcome was inactive. As for `CN(C)C1CCN(C(=O)c2ccc(NC(=O)Nc3nc(N4CCOCC4)nc(N4CCOCC4)n3)cc2)CC1`, the Potency is 0.0935 µM (active). Regarding `COc1cc(O)c2c(c1)C(=O)c1cc(C)cc(O)c1C2=O`, the compound was classed as inactive. On to `O=c1cc(N2CCOCC2)oc2c(-c3cccc4c3sc3ccccc34)cccc12`, for which the Potency is 16.6 µM (active). For the compound `C[C@]12CCC3c4ccc(O)cc4CCC3C1CCC2=O` (stereo not given in full), the max response is -7.72% (inactive).

On to `Oc1ccc(C2=Cc3ccc(O)cc3OC2)cc1`, for which the Potency is 7.43 µM (active).

Consider `COC[C@@H](c1ccc(C(F)(F)F)cc1)N1CCN(C2(C)CCN(C(=O)c3c(C)ncnc3C)CC2)C[C@H]1C`, for which the max response was 4.62% (inactive).

Take `Cn1cc(C=C2C(=O)Nc3cccnc32)c2ccccc21`: the max response was -5.8% (inactive). Regarding `CC(C)(C)c1ccc(C(O)CCCN2CCC(C(O)(c3ccccc3)c3ccccc3)CC2)cc1` (stereo not given), the max response is -3.57% (inactive).

These data come from PubChem BioAssay (NCATS).
